Measurements as given in the supplement of paper PMC13380429.

Tested on: Vero E6 infected with SARS-CoV-2
Assay: inhibition of SARS-CoV-2 cytopathic effect; higher = more antiviral protection, active = above 15
Conditions: 48 h

Measured: inhibition of SARS-CoV-2 cytopathic effect

N#Cc1cc(-c2n[nH]c(-c3ccncc3)n2)ccn1 [topiroxostat]
inactive: 1 nM 0.4% | 8.33 nM 0.34% | 100 nM 3.87% | 833.33 nM -0.47% | 10000 nM 0.11%

CCC[N+]12[C@H](O)[C@@H](CC)[C@@H]3C[C@H]1[C@@H]1N(C)c4ccccc4[C@]14C[C@H]2[C@@H]3[C@H]4O [neo-gilurytmal]
inactive: 1 nM -1.96% | 8.33 nM -1.28% | 100 nM 0.64% | 833.33 nM 1.4% | 10000 nM -3.83%

CC(C)(C)NCC(O)c1ccccc1Cl (stereo not given) [tulobuterol]
inactive: 1 nM 2.01% | 8.33 nM 1.33% | 100 nM -0.63% | 833.33 nM -10.6% | 10000 nM 2%

N#Cc1ccccc1OCC(O)CNCCNC(=O)Nc1ccccc1 (stereo not given)
inactive: 1 nM 0.6% | 8.33 nM 0.87% | 100 nM -0.54% | 833.33 nM 0.35% | 10000 nM -2.72%

COC(=O)CCC(=O)CN [methyl-aminolevulinate]
inactive: 1 nM 2.97% | 8.33 nM 2.46% | 100 nM 1.49% | 833.33 nM 3.55% | 10000 nM 5.12%

CCNCC(O)c1cccc(O)c1 (stereo not given) [etilefrine]
inactive: 1 nM -0.51% | 8.33 nM 2.79% | 100 nM -0.96% | 833.33 nM -0.19% | 10000 nM 1.89%

NC1=N[C@@](c2cccc(-c3cncnc3)c2)(c2ccnc(C(F)F)c2)c2cccc(F)c21
inactive: 1 nM 0.77% | 8.33 nM -1.06% | 100 nM -1.46% | 833.33 nM -0.56% | 10000 nM -2.76%

OC[C@H]1NCC[C@@H](O)[C@@H]1O [fagomine]
inactive: 1 nM -1.09% | 8.33 nM 1.34% | 100 nM 1.02% | 833.33 nM 2.42% | 10000 nM 0.75%

C#Cc1cncc([C@@H]2CCCN2C)c1 [altinicline]
inactive: 1 nM -3.46% | 8.33 nM -2.16% | 100 nM -1.9% | 833.33 nM -2.32% | 10000 nM 0.92%

CCN1CCN(C(=O)N[C@@H](C(=O)N[C@@H]2C(=O)N3C(C(=O)O)=C(CSc4nnnn4C)CS[C@H]23)c2ccc(O)cc2)C(=O)C1=O [cefoperazone]
inactive: 1 nM -0.37% | 8.33 nM -0.65% | 100 nM 0.99% | 833.33 nM 3.89% | 10000 nM 2.57%

CON [methoxyamine]
inactive: 1 nM 0.67% | 8.33 nM -2.53% | 100 nM -0.44% | 833.33 nM -3.19% | 10000 nM -0.96%

NC[C@@](O)(c1ccc(Cl)cc1)c1ccc(-c2cn[nH]c2)cc1
inactive: 1 nM -0.97% | 8.33 nM 1% | 100 nM -2.8% | 833.33 nM -3.57% | 10000 nM -13.7%

C[C@@H]([C@@H](O)c1ccc(O)cc1)N1CCC(O)(c2ccccc2)CC1 [traxoprodil]
inactive: 1 nM 4.34% | 8.33 nM -0.79% | 100 nM -2.83% | 833.33 nM 1.39% | 10000 nM -1.06%

NCC(O)(CS(=O)(=O)O)c1ccc(Cl)cc1 (stereo not given) [2-hydroxysaclofen]
inactive: 1 nM 0.19% | 8.33 nM 1.62% | 100 nM -0.08% | 833.33 nM 3.7% | 10000 nM 0.53%

COc1cc(F)c(C(C)C)cc1-c1ccc(C(F)(F)F)cc1CN1C(=O)O[C@H](c2cc(C(F)(F)F)cc(C(F)(F)F)c2)[C@@H]1C [anacetrapib]
inactive: 1 nM 0.72% | 8.33 nM 0.48% | 100 nM -1.02% | 833.33 nM -2.52% | 10000 nM 2.39%

Cc1cc(OCc2nnc(SC3CCCC3)n2-c2cccnc2)ccc1-c1ccc(S(C)(=O)=O)cc1
inactive: 1 nM -0.48% | 8.33 nM 0.31% | 100 nM 1.82% | 833.33 nM 5.04% | 10000 nM -19.7%

CC(C)(C)NC(=O)N[C@H](C(=O)N1C[C@H]2[C@@H]([C@H]1C(=O)NC(CC1CCC1)C(=O)C(N)=O)C2(C)C)C(C)(C)C (stereo not given in full) [boceprevir]
inactive: 1 nM 0.88% | 8.33 nM -0.31% | 100 nM -1.61% | 833.33 nM -1.89% | 10000 nM 1.17%

Cc1ccc2c(Br)cc(Br)c(OC(=O)c3ccccc3)c2n1 [broxaldine]
inactive: 1 nM 0.35% | 8.33 nM 0.53% | 100 nM 4.07% | 833.33 nM 5.01% | 10000 nM 11.5%

O=C(Cc1cccc(OC(F)(F)F)c1)Nc1ccc(CCCCc2nnc(NC(=O)Cc3ccccn3)s2)nn1
inactive: 1 nM -1.49% | 8.33 nM -0.26% | 100 nM -1.18% | 833.33 nM -5.17% | 10000 nM -3.68%

Cc1nnc(C[C@@H]2C=C(c3ccc(Cl)cc3)c3ccccc3-n3c(C)nnc32)o1
inactive: 1 nM 1.71% | 8.33 nM 0.46% | 100 nM 2.65% | 833.33 nM -4.91% | 10000 nM -11.7%

CN[C@@H](C)C(=O)N[C@H](C(=O)N1CCC[C@H]1C(=O)Nc1sc(-c2ncco2)nc1-c1ccccc1)C1CCCCC1
inactive: 1 nM -0.55% | 8.33 nM -0.2% | 100 nM -0.7% | 833.33 nM 0.89% | 10000 nM 0.18%

CCN(CC)C(=O)c1ccc(C2=CC3(CCNCC3)Oc3cccc(O)c32)cc1
inactive: 1 nM -0.93% | 8.33 nM -0.47% | 100 nM -4.19% | 833.33 nM -2.26% | 10000 nM -2.32%

CCC[C@@H]1C[C@@H](C(=O)N[C@@H]([C@H]2O[C@H](SC)[C@H](OP(=O)(O)O)[C@@H](O)[C@H]2O)[C@H](C)Cl)N(C)C1 [Clindamycin phosphate]
inactive: 1 nM 2.18% | 8.33 nM -1.74% | 100 nM 2.16% | 833.33 nM 1.59% | 10000 nM 0.27%

CC(=O)Oc1c(C)cc(OCC(O)CNC(C)C)c(C)c1C (stereo not given) [metipranolol]
inactive: 1 nM -0.83% | 8.33 nM 0.56% | 100 nM 0.06% | 833.33 nM -1.66% | 10000 nM -3.06%

Nc1ncnc2c1ncn2[C@H]1CC[C@@H](CO)O1 [dideoxyadenosine]
inactive: 1 nM 2.15% | 8.33 nM 2.41% | 100 nM 2.1% | 833.33 nM 1.23% | 10000 nM 4.14%

OCCN1CCN(CC/C=C2/c3ccccc3Sc3ccc(Cl)cc32)CC1 [zuclopenthixol]
inactive: 1 nM -1.15% | 8.33 nM -3.42% | 100 nM -1.94% | 833.33 nM -3.61% | 10000 nM 8.42%

Clc1ccc(C(c2ccccc2Cl)C(Cl)Cl)cc1 (stereo not given) [mitotane]
inactive: 1 nM -2.51% | 8.33 nM -1.75% | 100 nM -2.14% | 833.33 nM -2.16% | 10000 nM 0.99%

COc1cc(N2CCC(N)CC2)ccc1Nc1ncc(Cl)c(-c2c[nH]c3ccccc23)n1
inactive: 1 nM -1% | 8.33 nM 0.49% | 100 nM -1.87% | 833.33 nM -3.58% | 10000 nM -8.45%

Cc1csc(NC(=O)CSc2ccc(-c3ccccc3)nn2)n1
inactive: 1 nM 6.45% | 8.33 nM -1.88% | 100 nM -1.71% | 833.33 nM -1.48% | 10000 nM 12.2%

CN[C@@H](C)[C@H]1[C@H](O)C[C@@]2(C)[C@@H]3CC[C@H]4C(C)(C)[C@@H](NC)CC[C@@]45C[C@@]35CC[C@]12C [cyclovirobuxin-D]
inactive: 1 nM -0.38% | 8.33 nM 2.73% | 100 nM 3.9% | 833.33 nM 2.48% | 10000 nM -7.38%

Nc1nc(=O)n([C@H]2C[C@H](O)[C@@H](CO)O2)cc1F [fdcyd]
inactive: 1 nM 0.4% | 8.33 nM 0.55% | 100 nM -0.04% | 833.33 nM 8.53% | 10000 nM -2.15%

CCOc1ccccc1C(=O)O [2-ethoxybenzoic-acid]
inactive: 1 nM 2.67% | 8.33 nM 3.72% | 100 nM 4.26% | 833.33 nM 0.66% | 10000 nM -0.66%

C[C@]12CC[C@H](O)CC1=CC[C@@H]1[C@@H]2CC[C@]2(C)C(=O)CC[C@@H]12
inactive: 1 nM 1.25% | 8.33 nM 0.45% | 100 nM 0.19% | 833.33 nM 5.63% | 10000 nM 1.12%

O=S(=O)(O)c1cc(I)c(O)c2ncccc12 [chiniofon]
inactive: 1 nM -0.29% | 8.33 nM -0.47% | 100 nM -0.93% | 833.33 nM 3.44% | 10000 nM -0.39%

CCCCOc1nc(N)c2c(n1)N(Cc1cccc(CN3CCCC3)c1)CC(=O)N2
inactive: 1 nM 0.32% | 8.33 nM 2.16% | 100 nM 0.03% | 833.33 nM 2.02% | 10000 nM 1.92%

O=C1C[C@@H](c2ccc(O)cc2)Oc2cc(O)ccc21
inactive: 1 nM -0.59% | 8.33 nM 2.87% | 100 nM 2.13% | 833.33 nM 1.65% | 10000 nM 12%

COCCNC(=O)Cn1cnc([N+](=O)[O-])n1 [sanazole]
inactive: 1 nM -0.19% | 8.33 nM 0.45% | 100 nM -0.68% | 833.33 nM -0.43% | 10000 nM -3%

Clc1ccccc1CN1CCc2sccc2C1 [ticlopidine]
inactive: 1 nM -1.31% | 8.33 nM -0.14% | 100 nM 0.36% | 833.33 nM 1.94% | 10000 nM -1.5%

O=c1sn(-c2cccc3ccccc23)c(=O)n1Cc1ccccc1 [tideglusib]
inactive: 1 nM -1.59% | 8.33 nM -1.6% | 100 nM -1.32% | 833.33 nM 0.87% | 10000 nM -0.03%

COc1ccc(S(=O)(=O)N2CCCN(S(=O)(=O)c3ccc(OC)c(OC)c3)CC2)cc1OC
inactive: 1 nM -2.26% | 8.33 nM -1.47% | 100 nM -0.96% | 833.33 nM -5.53% | 10000 nM 6.2%
